Inconclusive results are not listed. Activity calls are given as the source filed them. Calls follow the shape of the dose curve; as a rule, active = well fitted inhibition curve with a large enough effect; inconclusive = small, poorly fitted or top-dose-only effect; inactive = flat fitted curve, though single readings scatter.
Key:
Assay in all cases: qHTS profiling for inhibitors of Plasmodium falciparum proliferation (AID 504749); also: nearly all actives have a fitted effect of over 60% in size
Conditions in all cases: P. falciparum in erythrocytes, SYBR Green DNA, 72 h; series mostly up to 28.7 µM
CP265 = tested on: CP265
In short: (§1)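 P. falciparum-infected erythrocytes (0.3% parasitemia, 2.5% hematocrit final) were exposed to compounds for 72 h at 37 C in 5% CO2, then lysed with SYBR Green buffer overnight at room temperature; parasite DNA fluorescence was normalized to artemisinin and DMSO controls.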

CP266 = tested on: CP266
In short: as §1

CP268 = tested on: CP268
In short: as §1

CP269 = tested on: CP269
In short: as §1

CP286 = tested on: CP286
In short: as §1

CP291 = tested on: CP291
In short: as §1

CP305 = tested on: CP305
In short: as §1

CP315 = tested on: CP315
In short: as §1

CP325 = tested on: CP325
In short: as §1

CP329 = tested on: CP329
In short: as §1

CP335 = tested on: CP335
In short: as §1

DFO2036 = tested on: DFO2036
In short: as §1

DIV14 = tested on: DIV14
In short: as §1

DIV17 = tested on: DIV17
In short: as §1

DIV30 = tested on: DIV30
In short: as §1

Dd2 = tested on: Dd2
In short: as §1

ECU = tested on: ECU
In short: as §1

FAB9 = tested on: FAB9
In short: as §1

GB4 = tested on: GB4
In short: as §1

HB3 = tested on: HB3
In short: as §1

ICS = tested on: ICS
In short: as §1

JCK = tested on: JCK
In short: as §1

N140 = tested on: N140
In short: as §1

P93_24 = tested on: P93_24
In short: as §1

P94_40 = tested on: P94_40
In short: as §1

PAD = tested on: PAD
In short: as §1

PC15 = tested on: PC15
In short: as §1

PC26 = tested on: PC26
In short: as §1

PC49 = tested on: PC49
In short: as §1

SC27B = tested on: SC27B
In short: as §1

TAB109 = tested on: TAB109
In short: as §1

TAB113 = tested on: TAB113
In short: as §1

TAB165 = tested on: TAB165
In short: as §1

Measured: Potency

C/C=C1\C2C=C(C)CC1(N)c1ccc(=O)[nH]c1C2 (stereo not drawn)
inactive: all assays above
